Assay results taken from PubChem BioAssay AID430 (Sanford-Burnham Center for Chemical Genomics, 2006).
About 1,100 (1.7%) of roughly 63,000 compounds were called active. This excerpt belongs to a sample that is enriched for actives. Results with a measured potency or affinity are listed apart. Unmarked numbers belong to inactive results. Rule as the data show it: active = cytotoxicity above about 50%; inactive = the rest.

test: cytotoxicity in HPDE-C7 cells, cell-based, fluorescence, HTS (AID 430); settings: HPDE-C7 pancreatic duct cells viability, at 10 µM, stronger effect = higher value;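 also: cells exposed to compound for 48 hours before viability readout; 0% = vehicle and 100% = reference cytotoxic drug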

| SMILES | cytotoxicity |
| --- | --- |
| Cc1ccc2[nH]c3c(c2c1)CN(C(=O)CN1CCN(c2ccccc2F)CC1)CC3 | 14.7% |
| COc1ccccc1-c1nnc2n1N=C(C)CS2 | -3.3% |
| Cc1ccc2cc3c(nc2c1)N(Cc1ccco1)CC3 | -15.5% |
| O=C(Nc1cccc(C(F)(F)F)c1)C1CCCN(S(=O)(=O)c2cnc[nH]2)C1 (stereo not given) | -7.5% |
| CCOC(=O)N1CCN(C(=O)CCn2c(=S)[nH]c3cc(OCC)c(OCC)cc3c2=O)CC1 | 1.3% |
| Cc1ccc2oc(-c3ccc(NC(=O)c4cccnc4)cc3)nc2c1 | 51.4% (active) |
| Cc1cnc(-c2nnc(N(C)C(=O)C3CCCO3)s2)cn1 (stereo not given) | -5.4% |
| CCCSc1nnc(NC(=O)Nc2ccccc2)s1 | 6.3% |
| CC1(C)Cc2c(sc3nc(SCC(=O)NCc4ccco4)n(-c4ccccc4)c(=O)c23)CS1 | 3.1% |
| COC(=O)C(C(=O)OC)C(C(C)C)C(C(=O)OC)C(=O)OC | 5.9% |
| CC(=O)O[C@H]1C(=O)[C@]2(C)[C@H]([C@H](OC(=O)c3ccccc3)[C@]3(O)C[C@H](OC(=O)[C@H](O)[C@@H](NC(=O)c4ccccc4)c4ccccc4)C(C)=C1C3(C)C)[C@]1(OC(C)=O)CO[C@@H]1C[C@@H]2O | 72% (active) |
| CCOC(=O)c1ccc(NC(=O)CCc2nc(-c3ccc(Cl)cc3)no2)cc1 | -3.7% |
| CCOC(=O)c1ccc2nc(NC(=O)C(C)C)sc2c1 | -3.3% |
| Cc1onc(-c2ccccc2)c1C(=O)Nc1cc(C(F)(F)F)ccc1N1CCOCC1 | 69.1% (active) |
| CCOC(=O)C1CCCN(Cc2ccc(OC)cc2OC)C1 (stereo not given) | 8.6% |
| Cc1cccc(N(C(=O)Cn2nnc3ccccc32)C(C(=O)NCc2ccco2)c2ccncc2)c1 (stereo not given) | 5.1% |
| N#Cc1c(N2CCN(C(=O)c3ccco3)CC2)nc(-c2ccccc2)c2c1CCCC2 | 9.1% |
| O=C(Nc1ccc(S(=O)(=O)NCCc2ccccc2)cc1)c1ccc(Br)o1 | 12% |
| COC(=O)c1ccc(CSc2nnc(Nc3ccccc3OC)s2)o1 | 43.6% |
| CCC(=O)Nc1cc(NC(=O)CSc2ncc(-c3ccc(F)cc3)n2Cc2ccco2)ccc1C | 3.8% |
| O=C(COC(=O)c1ccccc1NC(=O)c1ccco1)Nc1ccc2c(c1)OCO2 | -13.5% |
| COc1ccc(-c2cc(C(F)(F)F)nc(SCCC(=O)NCc3ccco3)n2)cc1 | -3.2% |
| CCC(C)(C)NC(=O)C(c1ccccc1F)N(Cc1ccco1)C(=O)Cn1nnc2ccccc21 (stereo not given) | 2.4% |
| COC(=O)COc1ccc(S(=O)(=O)NCCC2=CCCCC2)cc1 | 18.8% |

| SMILES | cytotoxicity |
| --- | --- |
| COc1cccc(OCc2nc3ccccc3c(=O)n2N)c1 | -8.2% |
| CC(=O)C1=C(C)NC(SCC(=O)c2cc(Cl)ccc2Cl)=C(C#N)C1c1ccco1 (stereo not given) | 53% (active) |
| COc1ccc(C2C3=C(CC(c4ccco4)CC3=O)Nc3ccccc3N2C(C)=O)cc1 (stereo not given) | -12.7% |
| CN(CCc1ccccn1)Cc1ccc(Cl)cc1Cl | 3.3% |
| CC(=O)C(C)Oc1ccc2c3c(c(=O)oc2c1)CCCCC3 (stereo not given) | -15.5% |
| c1ccc(CNc2nc3ccccc3[nH]2)cc1 | -11.8% |
| O=C(CN(CCc1ccccc1)C(=O)CNS(=O)(=O)c1ccccc1)NCC1CCCO1 (stereo not given) | -10.5% |
| O=c1[nH]nc(Sc2ncnc3sccc23)n1CCc1ccccc1 | 51.5% (active) |
| CCSc1nnc(NC(=O)c2cc3c(s2)CCCC3)s1 | 7.4% |
| CCCCC(CC)C(=O)Nc1ccccc1C(=O)NC(C)C (stereo not given) | 6.3% |
| Cc1cc(=O)[nH]c(SC/C=C/c2ccccc2)n1 | -13.4% |
| O=C(Oc1c(Cl)cc(Cl)c2cccnc12)N1CCOCC1 | 3.3% |
| O=C(COc1ccc(-c2nnco2)cc1)N1CCN(S(=O)(=O)c2ccc3ccccc3c2)CC1 | -10.1% |
| Cc1cc(NC(=O)CSc2nnc(Cn3c(=O)sc4ccccc43)n2-c2ccccc2C)no1 | -24.2% |
| CC(CCc1ccccc1)NC(=O)C1CCN(S(=O)(=O)N2CCCCC2)CC1 (stereo not given) | -21.3% |
| N=c1n(CCN2CCCCC2)c2ccccc2n1CC(O)c1cccc(Br)c1 (stereo not given) | 44.6% |
| Cc1[nH]nc2c1C1(CCN(C(=O)c3ccccc3)CC1)C(C#N)=C(N)O2 | -19.1% |
| Cn1c(-c2ccc3c(c2)OCO3)cnc1NCc1ccc(Cl)cc1 | 43.1% |
| CC(=O)Nc1cccc(NC(=O)CSc2nnc(Cc3cccn3C)n2-c2ccc(F)cc2)c1 | -6.9% |
| OCCN(CCO)c1ncnc2c1sc1nc(N3CCOCC3)c3c(c12)CCCC3 | -3.9% |
| Cn1c(N2CCCC2)nc2c1c(=O)n(Cc1ccc(Cl)cc1)c(=O)n2C | 1.7% |
| CC(=O)c1c(C)[nH]c(C)c1C(C)=O | -8.7% |
| CCN1CCN(c2ncc(C(=O)Nc3ccccc3C(=O)OC)c3ccccc23)CC1 | 25.8% |
| O=C(Nc1ccc(N2CCN(C(=O)c3ccco3)CC2)c(Cl)c1)c1c(F)c(F)c(F)c(F)c1F | 56% (active) |

| SMILES | cytotoxicity |
| --- | --- |
| CCCC(=O)Nc1cc(-c2nn(C)c(=O)c3ccccc23)ccc1N1CCCCC1 | -10.2% |
| CC(=O)N1c2c(cc(Br)cc2S(=O)(=O)NCC2COc3ccccc3O2)CC1C (stereo not given) | 13.1% |
| Cc1nnc(SCc2ccc(F)cc2)s1 | 105% (active) |
| COc1cc(C2=NOC(C(=O)NCc3ccc(F)cc3)C2)cc(OC)c1OC (stereo not given) | 63.4% (active) |
| CC1=C(C(=O)NCc2ccccc2)C(c2ccc(C)o2)n2ncnc2N1 (stereo not given) | -15% |
| Fc1ccc(OCc2nc(-c3ccc(Br)o3)no2)c(F)c1 | 6.5% |
| CCCCCCOc1ccc(C(=O)n2cnc(N)n2)cc1 | 71.3% (active) |
| Cc1cc(Cl)c2c(c1)[C@]1(C(=O)N2)[C@@H]2C(=O)N(Cc3ccccc3)C(=O)[C@@H]2[C@@H]2CCCN21 | -13.3% |
| C=CCOC(=O)C1=C(C)NC(SCC(=O)N(CC)CC)=C(C#N)C1c1ccco1 (stereo not given) | 12.7% |
| CC(C)c1nc(SCc2ccccn2)c2c(=O)n(C)c(=O)n(C)c2n1 | -2% |
| O=C(Nc1cccc2cccnc12)c1ccc(Br)o1 | 5.6% |
| O=C(NCc1cccnc1)C1c2ccccc2C(=O)N1Cc1ccco1 (stereo not given) | -4.7% |
| CCOC(=O)CC(=O)CSc1nc2c(c(C)c1C#N)CCC2 | 52.6% (active) |
| Cc1cc(=O)[nH]c(SCc2cccc(Br)c2)n1 | 2.7% |
| Cc1oc(-c2cccc(Cl)c2)nc1CN1CCC(C(=O)N2CCN(c3ccccn3)CC2)CC1 | 15.5% |
| Cc1cc(C(=O)N2CC(C)CC(C)C2)n(-c2ccccc2)n1 (stereo not given) | -6.9% |
| C/C=C(\CS(=O)(=O)c1ccccc1)S(=O)(=O)c1ccccc1 | 35.4% |
| C=CCn1c(NC(=O)c2ccccc2)c(C#N)c2nc3ccccc3nc21 | 45.1% |
| CC(C)N1C(=O)CCC1C(=O)NC1CCCC1 (stereo not given) | -3.8% |
| CCOC(=O)c1sc(NC(=O)CSc2nnnn2-c2ccccc2)nc1C | -4.9% |
| COc1ccc(-c2cc(-c3cccs3)c(C#N)c(SCC(=O)NCc3ccco3)n2)cc1 | 52% (active) |
| N#Cc1nc(COc2ccc(-c3ccccc3)cc2)oc1NCc1cccnc1 | 61.9% (active) |
| CCSC1=C(C#N)C2(CCCC2)C(C#N)=C(N)N1 | -1.6% |
| O=C(Cc1cn2ccsc2n1)Nc1cccc2cnccc12 | 11.4% |

| SMILES | cytotoxicity |
| --- | --- |
| Cc1ccc(SCCC(=O)NCC2CCCO2)cc1 (stereo not given) | -5.9% |
| O=C(Nc1ccc(NC(=O)C2CC2)nc1)c1ccccn1 | -20.6% |
| Cc1nc2c3c4c(sc3n3c(SCC(=O)NCc5ccco5)nnc3n2n1)COC(C)(C)C4 | -6.3% |
| OC(COCC1COc2ccccc2O1)CN1CCN(c2ccccn2)CC1 (stereo not given) | 6.2% |
| CN(c1ccccc1)S(=O)(=O)c1ccc(C(=O)Nc2nccs2)cc1 | -7.3% |
| N#Cc1ccsc1NC(=O)CSc1ncn[nH]1 | -0.1% |
| CCCCNc1cc(C)nc(NCc2ccccc2)n1 | 84.4% (active) |
| COc1ccc(CC(NC(C)=O)C(=O)N2CCN(C(=O)Nc3ccc(Cl)cc3)CC2)cc1OC (stereo not given) | 4.9% |
| O=C(c1ccco1)N1CCN(C(=O)c2cnn3c2NC(c2cccs2)CC3C(F)(F)F)CC1 (stereo not given) | -5% |
| COC(=O)c1ccc(Oc2cc(C)nc(SC)n2)cc1 | 50.6% (active) |
| CCc1nc(SCC(=O)N2CCN(C(=O)c3ccco3)CC2)c2c3c(sc2n1)CCCC3 | 3% |
| c1coc(-c2nc3nc4ccccc4n3nc2-c2ccco2)c1 | 77.5% (active) |
| CCOC(=O)C1CCN(C(=O)c2cc(S(=O)(=O)N3CCOCC3)c(Cl)cc2Cl)CC1 | 3.3% |
| O=C(OCc1ccc(F)cc1Cl)c1ccccn1 | 4.8% |
| COc1ccc(C(NC(C)=O)c2ccc3cccnc3c2O)c(OC)c1 (stereo not given) | 11.7% |
| Cc1ccc2nc3ccc(N4CCN(C)CC4)nn3c(=O)c2c1 | -2.8% |
| Cc1ccc(S(=O)(=O)NCCCN2CCOCC2)cc1C | -25% |
| CCC(C)N(C(=O)COC(=O)c1cn(CC)c2nc(C)ccc2c1=O)C1CCS(=O)(=O)C1 (stereo not given) | -10.6% |
| CC(=O)Nc1cc(C(F)(F)F)ccc1N1CCOCC1 | 14.9% |
| CCOC(=O)c1c(C)[nH]c(C(=O)OCC(=O)N2CCc3ccccc32)c1C | -15.4% |
| CCC1Sc2ccccc2N(CC(=O)NCCC(C)C)C1=O (stereo not given) | -14.5% |
| Clc1ccc(C2=Nn3c(nnc3-c3n[nH]c4c3CCC4)SC2)cc1 | 46.1% |
| COc1cc(S(=O)(=O)N2CCN3CCCC3C2)ccc1-n1cnnn1 (stereo not given) | 5.7% |
